TAR Tat displ: HIV-1 TAR-Tat binding disruption; z-score (no concentration beside the values); HIV-1 TAR RNA, Tat peptide displacement FRET; active compounds read high; actives 0.6% (n = 100,000); AID 1259389; active = z-score of 3 or more in at least 2 runs
CDC25B-CDK2 inh: human CDC25B-CDK2/CyclinA binding inhibition. AID 1259370. HTRF CDC25B-CDK2/CyclinA binding, anti-His/anti-Flag; active compounds read high. z-score (test concentration not listed). P30305+P24941. actives 0.72% (n = 94,000); in the data active = z-score above about 3.2
Numbers without * were called inactive; . = no result shown. This is a sample that favours compounds with a hit; in the whole collection about 0.93% have one here.

SMILES	TAR Tat displ	CDC25B-CDK2 inh
CSc1ccc(C2CC(=O)N3CN(c4ccc(C)cc4)CSC3=C2C#N)cc1 (configuration not stated)	-3.11	5.48*
CC(C)C(=O)N(c1cc2sc(=O)oc2c2ccccc12)S(=O)(=O)c1cccs1	0.5	6.95*
O=S(=O)(c1ccc(-c2cnc(C3CC3)o2)cc1)N1CCN(c2ccccc2F)CC1	1.08	.
CCOC(=O)c1c(C)oc2c1c1c(c3ccccc32)OCN(CC2CCCO2)C1 (configuration not stated)	-5.38	16.7*
C=CCSC1=C(C#N)C(c2ccc(O)c(OC)c2)CC(=O)N1 (configuration not stated)	0.32	-0.64
N#CC1=C2SCN(Cc3ccco3)CN2C(=O)CC1c1ccc(Br)cc1 (configuration not stated)	2.08	-1.75
CCc1ccccc1N1CSC2=C(C#N)C(c3ccccc3)CC(=O)N2C1 (configuration not stated)	-1.24	6.94*
CCN(CC)c1ccc(NS(=O)(=O)c2ccc(-c3ccc(=O)[nH]n3)o2)c(C)c1	-3.26	.
Cc1ccccc1-c1noc(CSc2nnc(-c3ccncc3)n2C)n1	-1.28	-0.9
CC1=C(C(=O)OC(C)C)C(c2ccc3c(c2)OCO3)C(C(=O)OC(C)C)=C(C)N1	.	-2.88
Cn1c(=O)c2c3nc4ccccc4cc3c(=O)n(C)c2n(C)c1=O	.	20.1*
C(=C\c1nn2c(-c3ccncc3)nnc2s1)/c1ccco1	25.6*	-1.04
NNC(=O)c1csc(-c2ccccc2)n1	.	-1.1
Cc1[nH]c2ccccc2c1C(=O)CSc1nnc(-c2ccc3c(c2)OCCCO3)n1C	0.5	.
CCCCCC1CC(CC(=O)O)C(=O)O1 (configuration not stated)	0.59	-0.17
OCCNCc1cccc(Oc2nnnn2-c2ccccc2)c1	0.8	.
Cc1nn(CC(=O)NCc2cccs2)c(=O)c2cc3occc3n12	-0.29	-1.72
CC1=C(C(=O)OCC2CCCO2)C(c2cccc(Cl)c2)C2=C(CC(C)(C)CC2=O)N1 (configuration not stated)	-0.38	-1.62
Cc1ccc(C)c(-n2nnc(-c3nc(-c4ccc(Br)cc4)no3)c2N)c1	-6.52	.
Cc1ccc(/C=C/c2nn3c(-c4ccco4)nnc3s2)cc1C	16.6*	3.87
CSc1scc(Cl)c1S(=O)(=O)C(C)C	.	-0.42
COC(=O)c1sccc1S(=O)(=O)Nc1ccc(OC)c(Cl)c1	0.65	.
Cc1onc(-c2ccccc2)c1NC(=O)Nc1ccc(C2=NC(C)(C)CO2)cc1	.	5.62*
Cc1cccc(C2CC(=O)Nc3c2c(C)nn3-c2ccc3nnc(C)n3n2)c1 (configuration not stated)	0.52	.
CCOC(=O)C1CCN(C(=O)c2sc3nc4n(c(=O)c3c2C)CCCCC4)CC1	2.65	.
SMILES	TAR Tat displ	CDC25B-CDK2 inh
CCN1CCN(CCNC(=O)CCC(=O)N2CC3CCCN3c3ccccc32)CC1 (configuration not stated)	-1.71	.
CC1CCN(c2cc(NC(C)C)c3c4c(onc24)-c2ccccc2C3=O)CC1	2.26	-0.91
N#CC1=C2N=C(N)c3ccccc3N2C2=C(C(=O)CCC2)C1c1c(F)cccc1Cl (configuration not stated)	-6.63	9.3*
OCC1O[C@H]([S-])[C@@H](O)C(O)[C@@H]1O.[Au+] (some centres not stated)	.	19.3*
CSc1ccc(C2CC(=O)N3CN(Cc4ccco4)CSC3=C2C#N)cc1 (configuration not stated)	0.97	1.96
COc1ccc(OC)c(N(C)c2c(-c3ccccc3)c(=O)c2=O)c1	2.44	.
C[C@@H]1C[C@H]2O[C@@H]2/C=C\C=C\C(=O)Cc2c(Cl)c(O)cc(O)c2C(=O)O1	4.98*	.
COC(=O)c1sc2ccc(N)cc2c1OCC(C)C	-2.18	2.96
Cc1ccc(Cl)c2c1NC(=O)C2(O)CC(=O)c1ccccc1 (configuration not stated)	0.17	16.8*
Nc1cccc(C2NC(=O)CS2)c1 (configuration not stated)	0.9	9.97*
CCOC(=O)N1CCc2c(sc3c2C(=O)NC(c2cccc(Br)c2)N3)C1 (configuration not stated)	-1.15	6.37*
C=CCOC(=O)C1=C(C)Nc2[nH]c(=O)[nH]c(=O)c2C1c1ccc(C)cc1 (configuration not stated)	.	0.04
O=C(NCc1cccs1)c1sc(=S)n2c1[nH]c(=O)c1ccccc12	-0.89	.
Cc1c2c(=O)n(-c3nc4ccccc4s3)nc-2cc(O)n1CCc1c[nH]c2ccccc12	9.19*	2.02
O=C1C2C(c3ccccc3Cl)OC3(C(=O)c4ccccc4C3=O)C2C(=O)N1C1CCCCC1 (configuration not stated)	.	-1.72
Oc1ccc(-c2nc(-c3ccccc3)c(-c3ccc(O)cc3)[nH]2)cc1	-1.74	-1.4
O=c1ccc(-c2ccc(S(=O)(=O)Nc3ccc(Br)cc3F)o2)n[nH]1	18.2*	.
O=C1c2ccccc2C(=O)c2cc(NC(=O)C(Cl)(Cl)Cl)ccc21	.	16.1*
CSc1ccc(C2CC(=O)N3CN(C)CSC3=C2C#N)cc1 (configuration not stated)	0.89	0.34
Cc1c2c(=O)n(-c3nc4ccccc4s3)nc-2cc(O)n1CCc1cnc[nH]1	26.4*	-0.36
Cc1ccc(C(=O)c2cnc3cc4c(cc3c2N2CCOCC2)OCO4)cc1C	8.79*	1.81
O=c1[nH]cncc1-c1nc(-c2ccc(Cl)cc2)no1	0.46	-0.66
CCOc1ccc(OCC)c(NC(=O)C2=C(C)C(=O)OC23CCN(C(C)C)CC3)c1	0.24	.

Compound activity: PubChem, Center for Chemical Genomics, University of Michigan
